The structures appear in SMILES notation. Compounds without any hit were thinned out: in the full panel of roughly 83,000, 20% have a hit.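 Single-concentration screen, 48 h exposure, 96-well plates. Endpoint: percent growth. Below 10 = active.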 Values without a mark were called inactive. The source made the active and inactive calls.

Some test systems named below: T-47D breast; BT-549 breast; MDA-MB-435 melanoma; SW-620 colon; MCF7 breast; HCT-116 colon; HCC-2998 colon; KM12 colon.
Holding throughout (assay): NCI-60 one-dose screen, 48 h (100 = growth as untreated, 0 = no growth, -100 = all killed)
Common to all, as to conditions: 10 µM unless noted

Consider `COc1cc2nc(-c3ccc(Cl)cc3)cc(OCCCN3CCCCC3)c2cc1OC`, for which the growth was 35.4% in the experiment on T-47D breast; 40.9% in the experiment with BT-549 breast; -22.5% (active) in the experiment with MDA-MB-435 melanoma; 40.8% with SW-620 colon; 45.8% with MCF7 breast; 22.9% in the experiment with HCT-116 colon. The growth was 67.7% in the experiment on HCC-2998 colon and 44.6% with KM12 colon.
Turning to `N/C(=N\C(N)=N\c1nc2ccccc2s1)c1cccc(Cl)c1`, the growth with T-47D breast was 46.9%; in the experiment with BT-549 breast it was 81.1%; in the experiment with MDA-MB-435 melanoma, 99.3%; in the experiment with SW-620 colon, 98.5%; in the experiment on MCF7 breast it was 69.9%; with HCT-116 colon it was 73.8%. The growth in the experiment on HCC-2998 colon is 104%.
Take `NC(=NCc1ccccc1)C(N=Nc1ccccc1)C(=O)NCc1ccccc1` (configuration not stated): the growth was 84.6% in the experiment with T-47D breast; 114% with BT-549 breast; 81.4% in the experiment with MDA-MB-435 melanoma; 61.5% in the experiment with SW-620 colon; 69.4% with MCF7 breast; 15.8% in the experiment on HCT-116 colon. Also, the growth in the experiment with HCC-2998 colon is 74.7%.
As for `COc1ccc(-c2cnc3c(-c4cccc5ncccc45)cnn3c2)cc1`, the growth was 45.7% in the experiment on T-47D breast; 37.1% in the experiment on BT-549 breast; 58% in the experiment with MDA-MB-435 melanoma; 73.8% in the experiment with SW-620 colon; 72.2% in the experiment with MCF7 breast; 11.9% in the experiment with HCT-116 colon. The growth with HCC-2998 colon is 90.7%.
Consider `COc1ccc(C(=O)c2cc(C)c(OC)c(C)c2)c(OC)c1N(C(=O)CCl)C(=O)CCl`, for which the growth in the experiment with T-47D breast was 51.2%; in the experiment with BT-549 breast it was 3.05% (active); with MDA-MB-435 melanoma, -46.8% (active); in the experiment with SW-620 colon, 20.3%; in the experiment on MCF7 breast, 14%; with HCT-116 colon it was -0.69% (active). Besides, in the experiment with HCC-2998 colon, the growth is 13.5%.
With `Cc1cnc(C(=O)Nc2nc3ccc(S(=O)(=O)Nc4ccc(C5(C(F)(F)F)CC5)cc4)cc3[nH]2)cn1`, the growth in the experiment on T-47D breast was 21.6%; in the experiment with BT-549 breast it was 40.6%; with MDA-MB-435 melanoma it was -77.5% (active); in the experiment with SW-620 colon, 15%; in the experiment with MCF7 breast, 17.4%; in the experiment on HCT-116 colon it was 19.5%. For the same compound, in the experiment with HCC-2998 colon, the growth was 42.4%.
For `COc1cc(/C=C/c2cc(O)c(C(C)=O)c(O)c2)cc2c1O[C@]1(C)CC[C@@H](O)C(C)(C)[C@H]1C2`, the growth was 49% in the experiment with T-47D breast; 22.1% with BT-549 breast; 73% in the experiment with MDA-MB-435 melanoma; 69.3% with SW-620 colon; 45.3% in the experiment with MCF7 breast; 45.2% with HCT-116 colon. Besides, the growth with HCC-2998 colon is 75.1%.
For the compound `Cc1c(C)c([N+](=O)[O-])c(C)c([N+](=O)[O-])c1C`, the growth was 113% with T-47D breast; 95.8% with BT-549 breast; 115% in the experiment on MDA-MB-435 melanoma; 109% in the experiment on SW-620 colon; 97.3% with MCF7 breast; 105% in the experiment on HCT-116 colon. Also, the growth with HCC-2998 colon is 112%.
For `COc1cc(/C=N/NC(=O)c2cnn3c2NC(c2ccccc2)C3)ccc1Oc1ccccc1` (configuration not stated), the growth in the experiment on T-47D breast is 28.6%; with BT-549 breast it was 6.76% (active); with MDA-MB-435 melanoma it was -22.9% (active); with SW-620 colon it was 24.9%; with MCF7 breast, 9.6% (active); in the experiment on HCT-116 colon, 1.82% (active). For the same compound, the growth in the experiment with HCC-2998 colon is 57.3%.
Regarding `Oc1ccc(C2c3ccccc3Oc3ccccc32)c2cccnc12`, the growth is 31.1% in the experiment on T-47D breast; 29.3% in the experiment on BT-549 breast; 27.3% in the experiment with MDA-MB-435 melanoma; 23.5% with SW-620 colon; 17.4% with MCF7 breast; 20.1% with HCT-116 colon. Also, the growth in the experiment on HCC-2998 colon is 35.4%.
As to `COc1ccc2c(c1)oc1c(C)c3c(c(C)c12)C(=O)N(CCN1CCOCC1)C3=O`, the growth in the experiment with T-47D breast is 106%; with BT-549 breast, 97.6%; in the experiment with MDA-MB-435 melanoma, 105%; with SW-620 colon it was 93%; in the experiment on MCF7 breast, 109%; with HCT-116 colon, 83%. Besides, the growth in the experiment with HCC-2998 colon was 111%; with KM12 colon it was 96.1%.
As for `CNC(=O)c1cncc(Cn2nc(C)c(NC(=O)c3ccc(COc4ccc(C(F)(F)F)cc4C)cc3)c2C)c1`, the growth was 29.7% with T-47D breast; 32.4% in the experiment on BT-549 breast; 66.6% in the experiment on MDA-MB-435 melanoma; 102% in the experiment with SW-620 colon; 37.5% in the experiment with MCF7 breast; 44.7% in the experiment with HCT-116 colon. Moreover, in the experiment with HCC-2998 colon, the growth is 77.8%.
With `COc1cc2c(=O)n(CCN(C)C)c3c4cc5c(cc4ccc3c2cc1OC)OCO5`, the growth is -20.5% (active) in the experiment with T-47D breast; 1.42% (active) with BT-549 breast; -65.4% (active) with MDA-MB-435 melanoma; -17.9% (active) in the experiment on SW-620 colon; 7.27% (active) with MCF7 breast; -7.98% (active) in the experiment on HCT-116 colon. The growth with HCC-2998 colon is -58.1% (active).
Turning to `O=C(CCN1CCCC1)Nc1ccc2c(NCc3ccccc3)c3ccccc3nc2c1`, the growth was -5.83% (active) in the experiment with T-47D breast; 16.8% in the experiment with BT-549 breast; -5.11% (active) with MDA-MB-435 melanoma; -20.4% (active) in the experiment with SW-620 colon; -5.67% (active) with MCF7 breast; -15.5% (active) with HCT-116 colon. The growth with HCC-2998 colon was -37.4% (active).
As to `O=C(Cn1c[n+](CC(=O)c2ccc([N+](=O)[O-])cc2)c2ccccc21)Nc1cccc2cccnc12`, the growth was 33.9% in the experiment with T-47D breast; 35.9% in the experiment on BT-549 breast; 60% with MDA-MB-435 melanoma; 54.8% in the experiment on SW-620 colon; 31.4% in the experiment with MCF7 breast; 37.2% in the experiment with HCT-116 colon. For the same compound, the growth with HCC-2998 colon was 50.4%.
With `COc1cc(/C=C/C(=O)c2nc3cc(F)ccc3nc2C)cc(OC)c1OC`, the growth with T-47D breast was 48%; with BT-549 breast it was 112%; in the experiment with MDA-MB-435 melanoma it was 75%; in the experiment with SW-620 colon, 29.9%; with MCF7 breast, 34.1%; with HCT-116 colon, 44.5%. Also, the growth with HCC-2998 colon is -4.35% (active); in the experiment on KM12 colon, 36.2%.
Take `O=c1c2c(c(=O)n1O)c1c3ccc[nH]c3nc1c1nc3[nH]cccc3c12`: the growth is 60.7% in the experiment with T-47D breast; 80.9% in the experiment with BT-549 breast; 96.3% in the experiment on MDA-MB-435 melanoma; 62.4% with SW-620 colon; 73.5% with MCF7 breast; 72.7% in the experiment with HCT-116 colon. Further, in the experiment with HCC-2998 colon, the growth is 84.9%.

Source of the values: PubChem BioAssay (NCI).
